Targets with a hit are over-represented here; the source holds about 7,900 in all. About 0.6% of all pairs of compound and target were hits.
Assays:
Experiment in all cases: log2 fold change, soluble protein after heating vs DMSO (PISA); higher = thermal stabilisation; K562 cells, 10 uM, 30 min; active = over 0.2 and 3.5 SD of the protein, either way, in both replicates (recomputed)
YAE1 = YAE1 (UniProt Q9NRH1)
In short: (§1)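 Soluble protein was quantified by TMTpro 16plex LC-MS/MS after channel sums were equalised. It was obtained as the supernatant after 21,000xg for 90 min from pooled aliquots of K562 cells (2×10^6 cells/mL, 10 μM compound, 30 min) heated for 3 min across 48°C-58°C and extracted in PBS with 0.5% NP-40 at 4°C. Thermal stability values are relative to control samples and come from duplicates. They are given as log2 fold changes.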

YBX1 = YBX1 (UniProt P67809)
In short: as §1

YES1 = YES1 (UniProt P07947)
In short: as §1

YIPF4 = YIPF4 (UniProt Q9BSR8)
In short: as §1

YIPF5 isoform 3 = YIPF5 isoform 3 (UniProt Q969M3)
In short: as §1

YIPF6 = YIPF6 (UniProt Q96EC8)
In short: as §1

YLPM1 = YLPM1 (UniProt P49750)
In short: as §1

YOD1 = YOD1 (UniProt Q5VVQ6)
In short: as §1

YWHAB = YWHAB (UniProt P31946)
In short: as §1

YWHAQ = YWHAQ (UniProt P27348)
In short: as §1

YWHAZ [1] = molecular target: YWHAZ (UniProt E7ESK7)
In short: as §1

YWHAZ [2] = molecular target: YWHAZ (UniProt P63104)
In short: as §1

YY1 = YY1 (UniProt P25490)
In short: as §1

ZADH2 = ZADH2 (UniProt Q8N4Q0)
In short: as §1

ZBTB17 isoform 2 = ZBTB17 isoform 2 (UniProt Q13105)
In short: as §1

ZBTB21 = ZBTB21 (UniProt Q9ULJ3)
In short: as §1

ZBTB43 = ZBTB43 (UniProt O43298)
In short: as §1

ZC3H18 = ZC3H18 (UniProt Q86VM9)
In short: as §1

YPEL5 = YPEL5 (UniProt P62699)
In short: as §1

Measured: log2 fold change

YWHAB, sequence (P31946 whole entry, looked up): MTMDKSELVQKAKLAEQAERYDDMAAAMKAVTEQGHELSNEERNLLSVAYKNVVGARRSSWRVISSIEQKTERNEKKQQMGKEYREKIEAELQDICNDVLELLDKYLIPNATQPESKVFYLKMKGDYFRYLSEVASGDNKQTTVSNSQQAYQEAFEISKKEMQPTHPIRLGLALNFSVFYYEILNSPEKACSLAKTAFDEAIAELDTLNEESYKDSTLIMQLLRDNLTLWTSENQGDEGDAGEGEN
ZC3H18, sequence (Q86VM9 whole entry, looked up): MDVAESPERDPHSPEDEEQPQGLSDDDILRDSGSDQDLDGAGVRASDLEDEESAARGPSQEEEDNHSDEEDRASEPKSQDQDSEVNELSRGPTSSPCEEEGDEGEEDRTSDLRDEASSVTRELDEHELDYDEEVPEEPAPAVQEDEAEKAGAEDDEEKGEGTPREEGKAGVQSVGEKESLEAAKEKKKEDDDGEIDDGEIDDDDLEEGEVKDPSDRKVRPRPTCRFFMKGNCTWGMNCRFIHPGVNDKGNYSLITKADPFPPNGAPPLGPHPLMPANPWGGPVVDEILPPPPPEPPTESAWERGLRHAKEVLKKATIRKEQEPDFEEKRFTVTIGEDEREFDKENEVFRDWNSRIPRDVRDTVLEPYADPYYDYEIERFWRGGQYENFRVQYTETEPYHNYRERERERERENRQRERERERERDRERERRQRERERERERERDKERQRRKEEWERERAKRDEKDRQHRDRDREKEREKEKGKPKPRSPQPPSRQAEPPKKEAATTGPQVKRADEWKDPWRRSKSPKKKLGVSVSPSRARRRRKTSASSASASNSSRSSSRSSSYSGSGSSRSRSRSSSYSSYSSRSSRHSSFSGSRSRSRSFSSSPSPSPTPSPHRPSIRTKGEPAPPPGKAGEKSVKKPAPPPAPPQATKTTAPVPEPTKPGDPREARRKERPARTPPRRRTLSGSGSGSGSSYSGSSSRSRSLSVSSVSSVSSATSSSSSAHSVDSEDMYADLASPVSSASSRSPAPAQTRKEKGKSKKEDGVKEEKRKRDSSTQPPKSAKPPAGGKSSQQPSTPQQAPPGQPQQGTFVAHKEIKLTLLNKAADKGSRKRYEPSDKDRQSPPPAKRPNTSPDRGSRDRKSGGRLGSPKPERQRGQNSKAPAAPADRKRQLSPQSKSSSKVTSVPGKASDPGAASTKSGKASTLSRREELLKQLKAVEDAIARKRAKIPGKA
YAE1, sequence (Q9NRH1 whole entry, looked up): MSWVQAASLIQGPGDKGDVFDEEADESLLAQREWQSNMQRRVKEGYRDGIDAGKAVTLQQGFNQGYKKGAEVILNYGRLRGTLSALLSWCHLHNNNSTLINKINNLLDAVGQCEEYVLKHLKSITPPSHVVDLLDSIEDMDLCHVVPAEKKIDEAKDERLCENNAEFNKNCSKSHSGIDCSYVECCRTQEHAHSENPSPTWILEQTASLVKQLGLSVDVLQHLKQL
YWHAQ, sequence (P27348 whole entry, looked up): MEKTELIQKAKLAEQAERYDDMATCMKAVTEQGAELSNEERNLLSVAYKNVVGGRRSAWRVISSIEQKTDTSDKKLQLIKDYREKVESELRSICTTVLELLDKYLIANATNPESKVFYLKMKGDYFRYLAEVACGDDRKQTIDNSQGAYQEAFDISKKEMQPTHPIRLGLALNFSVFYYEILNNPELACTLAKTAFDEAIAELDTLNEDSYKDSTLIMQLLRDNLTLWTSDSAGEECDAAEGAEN
YES1, sequence (P07947 whole entry, looked up): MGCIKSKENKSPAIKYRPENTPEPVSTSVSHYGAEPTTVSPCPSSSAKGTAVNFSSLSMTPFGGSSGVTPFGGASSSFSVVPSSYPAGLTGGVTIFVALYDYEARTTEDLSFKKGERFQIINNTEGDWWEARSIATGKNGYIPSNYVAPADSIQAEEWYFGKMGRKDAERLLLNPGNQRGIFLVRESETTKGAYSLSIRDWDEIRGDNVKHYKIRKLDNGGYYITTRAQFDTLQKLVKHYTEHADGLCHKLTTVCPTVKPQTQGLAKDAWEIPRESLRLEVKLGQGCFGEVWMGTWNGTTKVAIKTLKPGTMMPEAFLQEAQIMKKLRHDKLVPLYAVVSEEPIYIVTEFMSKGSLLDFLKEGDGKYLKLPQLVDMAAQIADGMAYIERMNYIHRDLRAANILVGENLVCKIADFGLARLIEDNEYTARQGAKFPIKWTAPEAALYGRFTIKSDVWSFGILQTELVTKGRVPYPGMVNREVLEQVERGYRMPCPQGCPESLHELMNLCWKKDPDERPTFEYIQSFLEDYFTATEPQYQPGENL
YPEL5, sequence (P62699 whole entry, looked up): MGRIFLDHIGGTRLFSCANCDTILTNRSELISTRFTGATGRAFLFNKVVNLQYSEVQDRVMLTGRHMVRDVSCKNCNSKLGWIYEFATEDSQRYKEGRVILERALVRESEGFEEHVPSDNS
YY1, sequence (P25490 whole entry, looked up): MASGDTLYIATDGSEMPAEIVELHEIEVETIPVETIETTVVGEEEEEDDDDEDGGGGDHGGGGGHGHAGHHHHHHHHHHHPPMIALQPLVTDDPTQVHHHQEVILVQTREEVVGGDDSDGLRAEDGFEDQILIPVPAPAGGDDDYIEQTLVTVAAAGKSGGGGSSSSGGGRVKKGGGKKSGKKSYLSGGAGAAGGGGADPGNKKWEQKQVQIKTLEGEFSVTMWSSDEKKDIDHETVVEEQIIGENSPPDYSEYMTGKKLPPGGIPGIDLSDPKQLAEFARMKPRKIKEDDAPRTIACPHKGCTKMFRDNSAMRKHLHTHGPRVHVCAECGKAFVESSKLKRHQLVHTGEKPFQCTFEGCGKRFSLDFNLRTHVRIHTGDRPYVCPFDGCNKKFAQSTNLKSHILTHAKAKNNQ
YIPF4, sequence (Q9BSR8 whole entry, looked up): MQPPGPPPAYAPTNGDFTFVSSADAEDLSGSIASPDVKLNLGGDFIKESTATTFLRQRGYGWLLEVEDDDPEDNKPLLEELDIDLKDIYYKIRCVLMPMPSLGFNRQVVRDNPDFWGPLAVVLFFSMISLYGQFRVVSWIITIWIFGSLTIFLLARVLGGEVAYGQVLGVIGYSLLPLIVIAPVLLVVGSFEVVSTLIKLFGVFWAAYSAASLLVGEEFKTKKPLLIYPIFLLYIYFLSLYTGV
YIPF5 isoform 3, sequence (Q969M3 whole entry, looked up, canonical isoform): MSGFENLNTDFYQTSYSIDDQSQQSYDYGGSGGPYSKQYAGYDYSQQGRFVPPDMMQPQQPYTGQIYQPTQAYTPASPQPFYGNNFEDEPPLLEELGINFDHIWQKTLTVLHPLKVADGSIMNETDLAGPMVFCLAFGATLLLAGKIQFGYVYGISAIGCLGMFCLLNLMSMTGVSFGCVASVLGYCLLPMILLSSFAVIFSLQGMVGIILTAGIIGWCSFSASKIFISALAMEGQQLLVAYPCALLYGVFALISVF
ZBTB43, sequence (O43298 whole entry, looked up): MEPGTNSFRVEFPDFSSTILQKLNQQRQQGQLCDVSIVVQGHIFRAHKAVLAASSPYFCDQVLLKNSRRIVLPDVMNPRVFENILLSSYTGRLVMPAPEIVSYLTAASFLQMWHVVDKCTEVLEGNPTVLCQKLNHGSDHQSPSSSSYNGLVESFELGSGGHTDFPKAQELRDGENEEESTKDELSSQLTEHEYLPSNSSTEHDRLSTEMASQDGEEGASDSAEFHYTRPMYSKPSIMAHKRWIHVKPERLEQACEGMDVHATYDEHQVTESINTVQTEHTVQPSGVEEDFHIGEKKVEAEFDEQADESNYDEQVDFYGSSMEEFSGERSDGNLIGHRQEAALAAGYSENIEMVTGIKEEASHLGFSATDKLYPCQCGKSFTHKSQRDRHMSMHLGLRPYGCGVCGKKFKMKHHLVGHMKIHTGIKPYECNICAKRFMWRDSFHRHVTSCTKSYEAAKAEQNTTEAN
YOD1, sequence (Q5VVQ6 whole entry, looked up): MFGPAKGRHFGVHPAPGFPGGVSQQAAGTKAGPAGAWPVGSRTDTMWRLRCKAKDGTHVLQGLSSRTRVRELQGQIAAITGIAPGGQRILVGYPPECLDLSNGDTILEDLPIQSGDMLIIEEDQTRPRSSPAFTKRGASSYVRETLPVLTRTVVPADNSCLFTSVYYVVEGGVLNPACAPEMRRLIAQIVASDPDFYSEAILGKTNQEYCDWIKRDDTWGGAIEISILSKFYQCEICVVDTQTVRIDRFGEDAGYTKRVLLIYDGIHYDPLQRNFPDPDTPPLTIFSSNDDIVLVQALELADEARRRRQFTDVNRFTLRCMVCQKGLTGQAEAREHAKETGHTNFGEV
ZADH2, sequence (Q8N4Q0 whole entry, looked up): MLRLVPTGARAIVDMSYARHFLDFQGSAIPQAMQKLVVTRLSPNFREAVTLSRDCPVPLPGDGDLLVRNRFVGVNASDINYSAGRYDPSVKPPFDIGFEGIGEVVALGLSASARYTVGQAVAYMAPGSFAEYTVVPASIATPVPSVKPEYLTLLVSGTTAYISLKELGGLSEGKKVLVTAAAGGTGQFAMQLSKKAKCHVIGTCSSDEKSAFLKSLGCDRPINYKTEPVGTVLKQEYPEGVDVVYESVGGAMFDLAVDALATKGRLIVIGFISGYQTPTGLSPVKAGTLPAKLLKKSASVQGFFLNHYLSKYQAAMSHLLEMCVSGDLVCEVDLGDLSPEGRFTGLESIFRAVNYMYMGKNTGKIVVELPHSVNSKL
YIPF6, sequence (Q96EC8 whole entry, looked up): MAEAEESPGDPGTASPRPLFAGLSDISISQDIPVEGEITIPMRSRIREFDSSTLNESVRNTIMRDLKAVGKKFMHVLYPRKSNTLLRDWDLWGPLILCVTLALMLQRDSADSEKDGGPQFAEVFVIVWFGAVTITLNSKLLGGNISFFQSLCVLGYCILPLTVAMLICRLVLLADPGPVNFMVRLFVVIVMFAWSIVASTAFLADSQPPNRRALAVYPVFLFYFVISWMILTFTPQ

NC1(Cc2ccc(Cl)cc2)CCN(c2ncnc3[nH]ccc23)CC1
inactive: YAE1 -0.022 | YBX1 -0.159 | YES1 -0.059 | YIPF4 -0.016 | YIPF5 isoform 3 0.126 | YIPF6 -0.015 | YLPM1 0.102 | YOD1 -0.037 | YWHAB 0.028 | YWHAQ 0.029 | YWHAZ [1] 0.07 | YWHAZ [2] 0.059 | YY1 0.066 | ZADH2 0.008 | ZBTB17 isoform 2 -0.199 | ZBTB21 0.024 | ZBTB43 -0.053 | ZC3H18 -0.124

Cc1ncc(-c2ccnc(Nc3ccc(S(C)(=O)=O)cc3)n2)n1C(C)C
inactive: YAE1 0.042 | YBX1 0.013 | YES1 -0.051 | YIPF4 -0.005 | YIPF5 isoform 3 -0.03 | YIPF6 -0.023 | YLPM1 -0.011 | YOD1 -0.018 | YPEL5 0.036 | YWHAB 0 | YWHAQ -0.026 | YWHAZ [2] -0.003 | YY1 -0.207 | ZADH2 0.066 | ZBTB21 0.061 | ZBTB43 0.16 | ZC3H18 -0.162

CCn1cc(-c2ccnc3[nH]c(-c4cccc(CN(C)C)c4)cc23)c(-c2ccc(NC(=O)N(C)C)cc2)n1
inactive: YAE1 -0.015 | YBX1 0.249 | YES1 -0.241 | YIPF4 0.037 | YIPF5 isoform 3 0.06 | YIPF6 0.103 | YLPM1 -0.012 | YOD1 -0.101 | YPEL5 -0.072 | YWHAB 0.014 | YWHAQ 0.143 | YWHAZ [2] -0.042 | YY1 0.002 | ZADH2 0.13 | ZBTB21 -0.073 | ZBTB43 0.028 | ZC3H18 0.068

CNC(=O)c1ccc(Nc2ncc(C(F)(F)F)c(NCc3nccnc3N(C)S(C)(=O)=O)n2)cc1 [defactinib]
active: YY1 -0.299
inactive: YAE1 0.026 | YBX1 0.301 | YES1 -0.199 | YIPF4 -0.016 | YIPF5 isoform 3 -0.019 | YIPF6 -0.041 | YLPM1 -0.019 | YOD1 -0.103 | YPEL5 -0.073 | YWHAB -0.022 | YWHAQ 0 | YWHAZ [2] 0 | ZADH2 0.025 | ZBTB21 -0.033 | ZBTB43 0.063 | ZC3H18 -0.234

Cc1cc(Nc2cc(CN3CCOCC3)c3nc(C)c(Cc4ccc(Cl)cc4F)n3n2)n[nH]1 [gandotinib]
inactive: YAE1 0.007 | YBX1 0.334 | YES1 -0.447 | YIPF4 -0.086 | YIPF5 isoform 3 -0.1 | YIPF6 -0.019 | YLPM1 -0.117 | YOD1 -0.149 | YPEL5 -0.095 | YWHAQ -0.071 | YWHAZ [2] 0.084 | YY1 -0.012 | ZADH2 0.128 | ZBTB21 0.074 | ZBTB43 0.043 | ZC3H18 0.017
active: YWHAB -0.25

CN1CCc2c(c3ccccc3n2Cc2ccc(C(=O)NO)cc2)C1 [Tubastatin A]
inactive: YAE1 -0.018 | YBX1 0.022 | YES1 0.094 | YIPF4 -0.028 | YIPF5 isoform 3 -0.103 | YIPF6 -0.01 | YLPM1 0.039 | YOD1 0.072 | YWHAB -0.014 | YWHAQ -0.026 | YWHAZ [1] 0.102 | YWHAZ [2] -0.004 | YY1 -0.011 | ZADH2 -0.007 | ZBTB17 isoform 2 0.049 | ZBTB21 -0.132 | ZBTB43 -0.018 | ZC3H18 0.129

CC[C@H](C)n1cc(C)c2c(C(=O)NCc3c(C)cc(C)[nH]c3=O)cc(-c3ccc(N4CCNCC4)nc3)cc21
inactive: YAE1 0.02 | YBX1 -0.063 | YES1 0.112 | YIPF4 -0.016 | YIPF5 isoform 3 -0.041 | YIPF6 -0.039 | YLPM1 0.067 | YOD1 0.081 | YPEL5 0.109 | YWHAB 0.009 | YWHAQ 0.072 | YWHAZ [2] 0.008 | YY1 0.061 | ZBTB21 0.059 | ZBTB43 -0.187 | ZC3H18 0.032
active: ZADH2 0.526

Reference: the supplement of paper PMC10849652
